Source: paper PMC7862700, “An all-to-all approach to the identification of sequence-specific readers for epigenetic DNA modifications on cytosine”

How the values were obtained:
Assay in all cases: DAPPL (digital affinity profiling via proximity ligation, sequencing); 10 mM Tris-HCl pH 7.5, 50 mM NaCl, 1 mM DTT, 4% glycerol, room temperature, 30 min; GST-TFs on glutathione beads, 16-mer random dsDNA library, 0.1% formaldehyde crosslink after washing; high values mean tight binding
Settings in all cases: protein: recombinant; tags: N-terminal GST; dsDNA, one strand shown
FLI1 = biological target: T1, FLI1 (Homo sapiens, UniProt Q01543 1-452)
T1 sequence: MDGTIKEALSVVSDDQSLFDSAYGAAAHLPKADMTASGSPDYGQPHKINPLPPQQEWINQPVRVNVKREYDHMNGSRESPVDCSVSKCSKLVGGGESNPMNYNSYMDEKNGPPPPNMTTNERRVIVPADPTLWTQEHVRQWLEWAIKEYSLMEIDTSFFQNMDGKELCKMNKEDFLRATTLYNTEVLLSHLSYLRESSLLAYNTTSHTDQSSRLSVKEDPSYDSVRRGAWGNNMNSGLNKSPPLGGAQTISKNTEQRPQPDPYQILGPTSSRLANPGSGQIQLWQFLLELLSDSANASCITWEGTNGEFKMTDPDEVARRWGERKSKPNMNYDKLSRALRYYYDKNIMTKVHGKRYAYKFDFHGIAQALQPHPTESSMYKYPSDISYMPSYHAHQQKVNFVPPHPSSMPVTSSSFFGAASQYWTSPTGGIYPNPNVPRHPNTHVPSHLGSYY
How it was run: (§1)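 Human transcription factors carrying a GST fusion were produced in yeast, bound to glutathione beads, tagged with DNA barcodes and pooled together with a tag-only sample. Each pool was held with 200 nmole of a random double-stranded 16-mer DNA library in Tris/NaCl/DTT/glycerol buffer for 30 min at room temperature, then washed, crosslinked in 0.1% formaldehyde, proximity-ligated with BsaI/T4 ligase (1 h, 37 °C), PCR-amplified and sequenced on an Illumina NextSeq500. Binding signal is the read frequency of each hexamer for a given factor divided by its frequency in the tag-only sample.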

ELK1 = biological target: T2, ELK1 (Homo sapiens, UniProt P19419 1-428)
T2 sequence: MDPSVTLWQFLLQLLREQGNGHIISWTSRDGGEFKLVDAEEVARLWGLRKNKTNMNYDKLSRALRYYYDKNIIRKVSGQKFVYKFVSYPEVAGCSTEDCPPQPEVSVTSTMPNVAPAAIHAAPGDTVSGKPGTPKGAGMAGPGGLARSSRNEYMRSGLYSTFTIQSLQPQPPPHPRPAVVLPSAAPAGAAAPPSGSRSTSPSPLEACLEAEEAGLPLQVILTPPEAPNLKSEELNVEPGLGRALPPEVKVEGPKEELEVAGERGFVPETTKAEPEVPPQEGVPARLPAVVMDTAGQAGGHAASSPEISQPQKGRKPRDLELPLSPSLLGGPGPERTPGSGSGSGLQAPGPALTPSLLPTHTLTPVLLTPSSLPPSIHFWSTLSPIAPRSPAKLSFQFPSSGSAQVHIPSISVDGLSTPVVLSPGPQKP
How it was run: as §1

GABPA = biological target: T3, GABPA (Homo sapiens, UniProt Q06546 1-454)
T3 sequence: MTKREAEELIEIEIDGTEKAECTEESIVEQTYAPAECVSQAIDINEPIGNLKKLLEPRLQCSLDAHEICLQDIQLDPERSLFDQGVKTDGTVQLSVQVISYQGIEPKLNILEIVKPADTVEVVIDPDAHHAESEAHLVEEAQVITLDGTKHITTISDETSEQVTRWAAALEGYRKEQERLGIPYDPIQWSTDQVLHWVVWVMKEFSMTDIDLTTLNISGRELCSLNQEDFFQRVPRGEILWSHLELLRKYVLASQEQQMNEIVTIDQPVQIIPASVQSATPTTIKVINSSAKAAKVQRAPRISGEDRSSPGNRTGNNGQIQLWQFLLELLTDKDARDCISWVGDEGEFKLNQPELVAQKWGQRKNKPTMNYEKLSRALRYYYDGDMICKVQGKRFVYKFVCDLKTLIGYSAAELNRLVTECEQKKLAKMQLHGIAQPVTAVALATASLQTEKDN
How it was run: as §1

ERG = biological target: T4, ERG (Homo sapiens, UniProt P11308 1-479)
T4 sequence: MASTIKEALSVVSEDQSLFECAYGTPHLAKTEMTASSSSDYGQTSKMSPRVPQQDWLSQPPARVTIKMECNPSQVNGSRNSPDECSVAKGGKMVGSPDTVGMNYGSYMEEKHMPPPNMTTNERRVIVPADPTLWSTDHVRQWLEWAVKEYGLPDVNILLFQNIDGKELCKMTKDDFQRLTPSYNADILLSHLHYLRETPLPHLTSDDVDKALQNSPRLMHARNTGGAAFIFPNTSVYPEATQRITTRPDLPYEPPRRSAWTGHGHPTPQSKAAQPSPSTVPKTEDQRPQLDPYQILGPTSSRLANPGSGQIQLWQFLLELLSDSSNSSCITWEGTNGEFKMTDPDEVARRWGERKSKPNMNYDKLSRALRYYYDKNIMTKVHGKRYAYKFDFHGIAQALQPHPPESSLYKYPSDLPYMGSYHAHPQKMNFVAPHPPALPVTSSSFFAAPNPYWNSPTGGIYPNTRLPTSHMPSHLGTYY
How it was run: as §1

ELF1 = ELF1 (Homo sapiens, UniProt P32519 1-619)
Chain of ELF1 (P32519 whole entry): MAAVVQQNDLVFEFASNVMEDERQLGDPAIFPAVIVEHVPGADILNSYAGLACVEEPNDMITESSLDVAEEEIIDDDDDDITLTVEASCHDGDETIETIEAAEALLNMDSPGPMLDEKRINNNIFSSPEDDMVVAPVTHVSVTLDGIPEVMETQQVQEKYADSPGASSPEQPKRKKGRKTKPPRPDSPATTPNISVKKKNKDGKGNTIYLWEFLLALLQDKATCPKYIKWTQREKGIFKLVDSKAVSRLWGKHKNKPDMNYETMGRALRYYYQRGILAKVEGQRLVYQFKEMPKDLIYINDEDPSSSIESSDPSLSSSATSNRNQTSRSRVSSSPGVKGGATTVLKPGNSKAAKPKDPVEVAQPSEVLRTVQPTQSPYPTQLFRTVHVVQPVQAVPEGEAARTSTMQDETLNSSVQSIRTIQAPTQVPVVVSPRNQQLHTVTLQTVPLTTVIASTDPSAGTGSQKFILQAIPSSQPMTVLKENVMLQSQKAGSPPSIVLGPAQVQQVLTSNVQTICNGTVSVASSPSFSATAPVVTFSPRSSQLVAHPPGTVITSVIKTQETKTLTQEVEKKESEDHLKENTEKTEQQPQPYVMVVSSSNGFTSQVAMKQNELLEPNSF
How it was run: as §1

EHF = biological target: T5, EHF (Homo sapiens, UniProt Q9NZC4 1-300)
T5 sequence: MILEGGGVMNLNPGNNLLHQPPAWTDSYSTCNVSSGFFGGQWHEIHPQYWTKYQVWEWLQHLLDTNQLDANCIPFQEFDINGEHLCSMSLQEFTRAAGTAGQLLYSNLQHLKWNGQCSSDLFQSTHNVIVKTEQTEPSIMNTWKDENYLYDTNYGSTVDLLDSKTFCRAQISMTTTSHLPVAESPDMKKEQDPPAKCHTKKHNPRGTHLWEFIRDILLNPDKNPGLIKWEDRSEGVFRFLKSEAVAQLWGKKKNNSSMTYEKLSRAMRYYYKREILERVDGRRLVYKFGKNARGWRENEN
How it was run: as §1

SPI1 = SPI1 (Homo sapiens, UniProt P17947 1-270)
How it was run: as §1

SPIB = SPIB (Homo sapiens, UniProt Q01892 1-262)
Chain of SPIB (Q01892 whole entry): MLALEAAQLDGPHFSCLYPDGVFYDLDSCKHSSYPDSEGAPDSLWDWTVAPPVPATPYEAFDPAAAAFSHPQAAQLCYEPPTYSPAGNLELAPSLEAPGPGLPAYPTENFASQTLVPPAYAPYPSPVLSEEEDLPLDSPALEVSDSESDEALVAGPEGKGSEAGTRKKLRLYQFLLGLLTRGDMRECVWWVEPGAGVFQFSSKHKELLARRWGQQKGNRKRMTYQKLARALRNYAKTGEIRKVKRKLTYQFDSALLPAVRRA
How it was run: as §1

ELK3 = biological target: T6, ELK3 (Homo sapiens, UniProt P41970 1-407)
T6 sequence: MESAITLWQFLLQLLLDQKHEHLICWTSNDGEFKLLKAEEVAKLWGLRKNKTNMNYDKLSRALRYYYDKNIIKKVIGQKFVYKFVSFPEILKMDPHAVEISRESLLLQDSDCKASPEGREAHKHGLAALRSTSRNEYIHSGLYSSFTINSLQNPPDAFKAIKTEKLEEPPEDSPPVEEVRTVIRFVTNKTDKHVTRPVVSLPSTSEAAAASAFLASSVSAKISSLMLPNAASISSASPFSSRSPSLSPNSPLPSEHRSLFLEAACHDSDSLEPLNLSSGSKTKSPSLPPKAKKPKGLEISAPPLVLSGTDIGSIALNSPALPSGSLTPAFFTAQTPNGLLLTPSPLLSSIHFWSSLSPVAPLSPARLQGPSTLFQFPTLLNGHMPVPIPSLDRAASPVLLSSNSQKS
How it was run: as §1

For TCGTTT, the binding signal (FLI1) was 1.13 fold enrichment (6-mer frequency, TF over GST control), the binding signal (ELK1) was 1.21 fold enrichment (6-mer frequency, TF over GST control) and the binding signal (GABPA) was 1.28 fold enrichment (6-mer frequency, TF over GST control). For the same sequence, the binding signal (ERG) was 1.15 fold enrichment (6-mer frequency, TF over GST control), the binding signal (ELF1) was 1.15 fold enrichment (6-mer frequency, TF over GST control) and the binding signal (EHF) was 1.22 fold enrichment (6-mer frequency, TF over GST control). The binding signal (SPI1) was 1.2 fold enrichment (6-mer frequency, TF over GST control), the binding signal (SPIB) was 1.18 fold enrichment (6-mer frequency, TF over GST control) and the binding signal (ELK3) was 1.05 fold enrichment (6-mer frequency, TF over GST control).
